Test results taken from PubChem BioAssay.
Records with an inconclusive call do not appear. The source made the active and inactive calls.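 The calls were made as follows, unless noted: active = viability at or below 27.92% in each of two runs, the all-compound median minus 4 SD; inconclusive = no clear call, values can overlap the other calls; inactive = the rest.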

Columns and labels:
[1] = Her2 expression decrease, cell viability multiplex – SKBR3 breast tumor cells, AlphaScreen, ATP viability, primary screen (AID 461;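 active = Her2 level under about 52% in both replicate screens, with viability over 70% of control, limit read from the data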;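 as to Her2 level: lower value means less Her2 protein in the cells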;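 as to viability: percent of carrier control wells set as 100% viability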); settings: SKBR3 Her2 protein level, 18-24 h, measured here: SKBR3 viability, ATP luminescence, at 10 µM
[2] = target: Receptor tyrosine-protein kinase erbB-2 (Homo sapiens) (UniProt P04626); experiment: as above; settings: 18-24 h, at 10 µM, stronger effect = lower value
[3] = reduced viability of SK-BR-3 breast cancer cells – cell-based, 24 h, human, pilot screen (AID 572;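 active = viability at or below 10% of carrier control in both of two separate runs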;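 also: compound exposure lasted between 18 and 24 h rather than exactly 24 h; 100% = carrier-treated control wells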); settings: SK-BR-3 viability, CellTiter-Glo luminescence, at 10 µM, stronger effect = lower value
[4] = HUVEC growth inhibition – cell-based, human, primary screen (AID 575;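 active = viability at or below 30% in both replicate assays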;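 also: 100% = median of untreated cell wells with 0.1% DMSO on each plate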); settings: HUVEC proliferation, CellTiter-Glo luminescence, 72 h; at 10 µM; stronger effect = lower value
[5] = H69AR cell proliferation blockers – human, duplicate replicates, primary screen (AID 580;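 active = viability at or under a set limit in both replicates, limit being median viability minus 3 SD, cut at about 48% in these data, passing the limit was not always enough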;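 also: 100% = mean luminescence of untreated wells and 0% = no signal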); settings: H69AR lung tumor cells viability, ATP luminescence, 72 h; at 10 µM; stronger effect = lower value
[6] = MRP1 drug-resistance reversers in H69AR cells – cell-based, doxorubicin co-treatment, pilot screen (AID 601;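 active = viability loss from added drug above about 55%, and viability with drug at most 40%, in both replicates, limit read from the data, passing the limit was not always enough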); settings: CellTiter-Glo, 72 h, at 10 µM; for differential viability (reversal): stronger effect = higher value
[7] = yeast transport mutant growth inhibition pilot in 384-well plates, post-Golgi transport modulator project (AID 636; in the data active = inhibition above about 31%); settings: absorbance 615 nm, about 18 h, stronger effect = higher value
[8] = growth suppression of yeast trafficking mutant, preliminary HTS, modulators of trafficking downstream of Golgi apparatus project, 1536-format plate, OD 615 nm (AID 637; in the data active = inhibition above about 30%); settings: yeast transport mutant growth, absorbance 615 nm, 18 h; stronger effect = higher value
[9] = S. cerevisiae growth inhibition in permissive medium (OD615), pilot counter-assay for S. cerevisiae lifespan shortening project, permissive growth control (AID 705;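 active = growth inhibition above 25% in both replicates, a cutoff set 3 SD above the mean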); settings: OD615, 24 h, at 10 µM, stronger effect = higher value
[10] = S. cerevisiae growth inhibition in restrictive medium, OD615, pilot screen, restrictive growth control, yeast lifespan reduction project (AID 706;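 active = growth inhibition above a set limit, 3 SD over mean compound inhibition, in both replicates, cut at about 43% in these data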;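 also: modified DeaD lifespan yeast strain shifted to restrictive glucose medium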); settings: OD615, 48 h, at 10 µM, stronger effect = higher value
[11] = doxorubicin toxicity protection in MRP-1 cells – H69AR cells, CellTiter-Glo, duplicate, MRP-1 activator project, pilot screen (AID 807;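 active = viability increase at or above a cutoff of the median across tested compounds plus 3 SD, cut at about 8.5% in these data, passing the limit was not always enough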;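 also: compound pretreatment 18-22 h then 72 h combined with doxorubicin; 0% = doxorubicin alone and 100% = vehicle without doxorubicin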); settings: H69AR viability with doxorubicin, CellTiter-Glo luminescence; at 10 µM; stronger effect = higher value
[12] = viability of HCT116 without oncogenic beta-catenin – human colon tumor cells, pilot screen (AID 823;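 active = cell viability at or below a set limit in both duplicate runs, the limit being the all-compound median minus 4 SD, cut at about 23% in these data, passing the limit was not always enough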;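 also: 0% = wells killed by 20 µM Hyamine and 100% = untreated DMSO cell wells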); settings: HCT116 beta-catenin knockout viability, CellTiter-Glo, 60 h; at 10 µM; stronger effect = lower value
[13] = viability of PTEN-null HCT116 cells – cell-based, HCT116 clonal line, CellTiter-Glo, pilot screen (AID 824); settings: HCT116 PTEN-deleted viability, 60 h, at 10 µM, stronger effect = lower value;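 also: 0% = 20 µM Hyamine control and 100% = vehicle cell control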
[14] = RAM pathway blockade in budding yeast – dse1pr::URA3 reporter, 5-FOA selection, pilot screen (AID 869;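 active = inhibition over a set limit, the all-compound mean plus 3 SD, in both replicate runs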;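 also: 0% = DMSO wells with no growth and 100% = 10 µM 1-NA-PP1 with full growth; RAM network block rescues cells from 5-FOA so hits raise OD615 growth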); settings: S. cerevisiae dse1pr::URA3 5-FOA growth, OD615, 2 d; at 10 µM; stronger effect = higher value; strain carries analog-sensitive mutant Cbk1 kinase
[15] = RAM signaling pathway blockade in yeast – S. cerevisiae, Pdr1DBD-CYC8 efflux-inhibited sensitized strain, primary screen (AID 1298;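 active = RAM network inhibition above 8.4% in each of two replicates, 3 SD over the compound average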;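 also: 0% = DMSO untreated cells without growth and 100% = 10 µM 1-NA-PP1 full growth; higher means more yeast growth rescued from 5-FOA killing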); settings: S. cerevisiae cbk1-as DSE1-URA3 strain, 5-FOA growth OD615, 2 d; at 50 µM; stronger effect = higher value
[16] = H69AR cells + 2 uM doxorubicin, measured here: viability with 2 uM doxorubicin, stronger effect = lower value
[17] = H69AR cells, compound alone cytotoxicity

Receptor tyrosine-protein kinase erbB-2 (Homo sapiens), sequence (P04626 whole entry, looked up): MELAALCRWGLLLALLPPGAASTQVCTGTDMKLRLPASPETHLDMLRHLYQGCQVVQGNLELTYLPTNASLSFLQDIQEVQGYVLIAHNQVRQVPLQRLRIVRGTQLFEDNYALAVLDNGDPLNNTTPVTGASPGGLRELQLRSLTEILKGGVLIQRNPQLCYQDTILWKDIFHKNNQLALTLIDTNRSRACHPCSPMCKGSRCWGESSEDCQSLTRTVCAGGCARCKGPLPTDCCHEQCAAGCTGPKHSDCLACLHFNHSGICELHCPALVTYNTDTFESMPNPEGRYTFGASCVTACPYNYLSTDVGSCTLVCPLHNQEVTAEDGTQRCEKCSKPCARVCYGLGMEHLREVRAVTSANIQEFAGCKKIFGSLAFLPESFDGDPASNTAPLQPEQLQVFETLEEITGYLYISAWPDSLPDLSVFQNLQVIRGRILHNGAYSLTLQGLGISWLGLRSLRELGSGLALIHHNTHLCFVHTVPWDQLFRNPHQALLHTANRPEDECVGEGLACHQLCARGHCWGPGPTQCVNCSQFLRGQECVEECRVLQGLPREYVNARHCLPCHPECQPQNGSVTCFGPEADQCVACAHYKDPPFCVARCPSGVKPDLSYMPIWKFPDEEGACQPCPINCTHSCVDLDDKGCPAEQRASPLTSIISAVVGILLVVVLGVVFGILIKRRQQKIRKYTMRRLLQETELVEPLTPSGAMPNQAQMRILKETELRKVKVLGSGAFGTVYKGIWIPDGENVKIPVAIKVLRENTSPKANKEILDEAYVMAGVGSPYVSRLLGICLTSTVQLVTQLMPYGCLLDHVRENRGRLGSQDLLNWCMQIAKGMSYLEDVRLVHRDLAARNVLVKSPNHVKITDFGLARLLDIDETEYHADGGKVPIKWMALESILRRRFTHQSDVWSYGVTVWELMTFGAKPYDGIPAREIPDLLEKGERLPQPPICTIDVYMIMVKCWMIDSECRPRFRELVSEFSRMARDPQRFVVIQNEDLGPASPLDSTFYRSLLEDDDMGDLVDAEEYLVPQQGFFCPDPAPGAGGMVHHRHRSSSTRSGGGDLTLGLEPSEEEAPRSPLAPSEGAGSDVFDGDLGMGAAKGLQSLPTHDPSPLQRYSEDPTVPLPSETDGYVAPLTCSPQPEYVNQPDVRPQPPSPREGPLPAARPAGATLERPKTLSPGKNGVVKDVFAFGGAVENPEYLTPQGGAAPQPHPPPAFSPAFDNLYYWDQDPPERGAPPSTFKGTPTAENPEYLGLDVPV

SMILES	viability [1] [%]	Her2 level [2]	viability [3]	viability [4]	viability [5]	differential viability (reversal) ([6]; H69AR cells + 2 uM doxorubicin)	viability [6, 16] [%]	viability [6, 17] [%]	inhibition [7]	inhibition [8]	growth inhibition [9]	growth inhibition [10]	viability increase [11]	viability [12]	viability [13]	inhibition [14]	RAM network inhibition [15]
CCn1c(SCC(=O)Nc2ccc(Cl)cc2)nnc1C1CC1	92.5	95.5% (inactive)	92.5% (inactive)	84.2% (inactive)	74.7% (inactive)	11.1% (inactive)	63.7	74.7	-2.27% (inactive)	1.67% (inactive)	5.96% (inactive)	1.14% (inactive)	-4.1% (inactive)	102% (inactive)	97.8% (inactive)	0.85% (inactive)	3.74% (inactive)
CCOC(=O)C1CCN(C(=O)CN(c2ccc(Cl)c(C(F)(F)F)c2)S(C)(=O)=O)CC1	112	100% (inactive)	112% (inactive)	107% (inactive)	92.1% (inactive)	-9.81% (inactive)	102	92.1	-0.65% (inactive)	-2.5% (inactive)	-11.9% (inactive)	-8.95% (inactive)	-3.24% (inactive)	88.1% (inactive)	84.7% (inactive)	-0.1% (inactive)	0.63% (inactive)
CC(C)c1ncc(C(O)c2cccc3ccccc23)n1C (stereo not drawn)	97.5	129% (inactive)	97.5% (inactive)	113% (inactive)	87.5% (inactive)	4.07% (inactive)	83.5	87.5	-4.68% (inactive)	-5.5% (inactive)	-21.2% (inactive)	-7.64% (inactive)	-0.83% (inactive)	81.6% (inactive)	79.1% (inactive)	1.15% (inactive)	0.82% (inactive)
CCOc1ccc2nc(Nc3nc4c(c(=O)[nH]3)CCC4)nc(C)c2c1	99.5	99% (inactive)	99.5% (inactive)	98.4% (inactive)	103% (inactive)	5.67% (inactive)	97.7	103	-4% (inactive)	1.83% (inactive)	-9.17% (inactive)	9.05% (inactive)	0.54% (inactive)	93.8% (inactive)	96.4% (inactive)	1.01% (inactive)	3.45% (inactive)
